Data: the supplement of paper PMC7411054
Structures can show the parent of a compound that is named as a salt.

Columns and labels:
Settings in all cases: treatment time: 24 h
A549-ACTB-RAB5A [1] = experiment: phenotypically active (imaging signature differs from DMSO and reproducible) at any of 0.3-9 uM (binary (1 = active, 0 = inactive)); higher = active
Method in brief: (§1)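 The reporter lines, fifteen in total and built by gene editing in A549, HepG2 and WPMY1 cells, used BFP for segmentation alongside GFP and RFP/FusionRed markers. Each was treated at 0.3, 1, 3 or 9 µM for 24 h in four wells and then imaged live, with live-cell features normalised to solvent control wells. Deviation meant ≥3 of 4 wells beyond the 95th percentile of control Euclidean distances; reproducibility meant a median replicate Pearson correlation above the 95th percentile of non-replicates. Only conditions meeting both were scored as phenotypically active.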

A549-CANX-COX4 [2] = experiment: as above
Method in brief: as §1

A549-GM130-SQSTM1 [3] = experiment: as above
Method in brief: as §1

A549-TP53BP1-CLTA [4] = experiment: as above
Method in brief: as §1

A549-TUBA1B-RELA = experiment: as above
Method in brief: as §1

HepG2-ACTB-RAB5A [5] = experiment: as above
Method in brief: as §1

HepG2-CANX-COX4 = experiment: as above
Method in brief: as §1

HepG2-GM130-SQSTM1 = experiment: as above
Method in brief: as §1

HepG2-TP53BP1-CLTA = experiment: as above
Method in brief: as §1

HepG2-TUBA1B-RELA = experiment: as above
Method in brief: as §1

WPMY1-ACTB-RAB5A = experiment: as above
Method in brief: as §1

WPMY1-CANX-COX4 = experiment: as above
Method in brief: as §1

WPMY1-GM130-SQSTM1 = experiment: as above
Method in brief: as §1

WPMY1-TP53BP1-CLTA = experiment: as above
Method in brief: as §1

WPMY1-TUBA1B-RELA = experiment: as above
Method in brief: as §1

A549-ACTB-RAB5A [6] = experiment: lowest phenotypically active concentration; higher = less potent
Method in brief: as §1

A549-CANX-COX4 [7] = experiment: as above
Method in brief: as §1

A549-GM130-SQSTM1 [8] = experiment: as above
Method in brief: as §1

A549-TP53BP1-CLTA [9] = experiment: as above
Method in brief: as §1

HepG2-ACTB-RAB5A [10] = experiment: as above
Method in brief: as §1

SMILES	phenotypically active (A549-ACTB-RAB5A [1])	phenotypically active (A549-CANX-COX4 [2])	phenotypically active (A549-GM130-SQSTM1 [3])	phenotypically active (A549-TP53BP1-CLTA [4])	phenotypically active (A549-TUBA1B-RELA)	phenotypically active (HepG2-ACTB-RAB5A [5])	phenotypically active (HepG2-CANX-COX4)	phenotypically active (HepG2-GM130-SQSTM1)	phenotypically active (HepG2-TP53BP1-CLTA)	phenotypically active (HepG2-TUBA1B-RELA)	phenotypically active (WPMY1-ACTB-RAB5A)	phenotypically active (WPMY1-CANX-COX4)	phenotypically active (WPMY1-GM130-SQSTM1)	phenotypically active (WPMY1-TP53BP1-CLTA)	phenotypically active (WPMY1-TUBA1B-RELA)	lowest phenotypically active concentration (A549-ACTB-RAB5A [6])	lowest phenotypically active concentration (A549-CANX-COX4 [7])	lowest phenotypically active concentration (A549-GM130-SQSTM1 [8])	lowest phenotypically active concentration (A549-TP53BP1-CLTA [9])	lowest phenotypically active concentration (HepG2-ACTB-RAB5A [10])
COc1ccc2c(c1O)-c1c(OC)c(OC)cc3c1[C@H](C2)N(C)CC3 [Isocorydine (+)]	0 (inactive)	0 (inactive)	0 (inactive)	0 (inactive)	0 (inactive)	0 (inactive)	0 (inactive)	0 (inactive)	0 (inactive)	0 (inactive)	0 (inactive)	0 (inactive)	0 (inactive)	0 (inactive)	0 (inactive)	–	–	–	–	–
C/C=C1\CN2CC[C@]34c5cc(OC)ccc5N5C(=O)C(O)OC[C@@H]([C@H]53)[C@H]1C[C@H]24 (stereo partly specified) [10-Methoxy-o-demethyltsilanine]	0 (inactive)	0 (inactive)	0 (inactive)	0 (inactive)	0 (inactive)	0 (inactive)	0 (inactive)	0 (inactive)	0 (inactive)	0 (inactive)	0 (inactive)	0 (inactive)	0 (inactive)	0 (inactive)	0 (inactive)	–	–	–	–	–
COc1ccc(CCN2CCC(Nc3nc4ccccc4n3Cc3ccc(F)cc3)CC2)cc1 [astemizole]	1 (active)	1 (active)	1 (active)	1 (active)	1 (active)	1 (active)	1 (active)	1 (active)	1 (active)	1 (active)	1 (active)	1 (active)	1 (active)	1 (active)	1 (active)	1 µM	9 µM	≤ 0.3 µM	3 µM	3 µM
COC1=CC(=O)O[C@@H](/C=C/c2ccccc2)C1 [Kawain]	0 (inactive)	0 (inactive)	0 (inactive)	0 (inactive)	0 (inactive)	0 (inactive)	0 (inactive)	0 (inactive)	0 (inactive)	0 (inactive)	0 (inactive)	0 (inactive)	0 (inactive)	0 (inactive)	0 (inactive)	–	–	–	–	–
O=C1C[C@@H]2OCC=C3CN4CC[C@]56c7ccccc7N1[C@H]5[C@H]2[C@H]3C[C@H]46 [Strychnine]	1 (active)	0 (inactive)	0 (inactive)	0 (inactive)	0 (inactive)	0 (inactive)	0 (inactive)	0 (inactive)	0 (inactive)	0 (inactive)	0 (inactive)	0 (inactive)	0 (inactive)	0 (inactive)	0 (inactive)	9 µM	–	–	–	–
COc1cc2c(c(OC)c1OC)-c1ccc(OC)c(=O)cc1[C@@H](NC(C)=O)CC2 [colchicine]	1 (active)	1 (active)	1 (active)	1 (active)	1 (active)	1 (active)	1 (active)	1 (active)	1 (active)	1 (active)	1 (active)	1 (active)	1 (active)	1 (active)	1 (active)	≤ 0.3 µM	≤ 0.3 µM	≤ 0.3 µM	≤ 0.3 µM	≤ 0.3 µM
C[C@]12CC[C@H]3[C@@H](CC[C@]4(O)C[C@@H](O)CC[C@]34C=O)[C@@]1(O)CC[C@@H]2C1=CC(=O)OC1 [Strophanthidin]	1 (active)	1 (active)	1 (active)	1 (active)	1 (active)	1 (active)	1 (active)	1 (active)	1 (active)	1 (active)	1 (active)	1 (active)	1 (active)	1 (active)	1 (active)	≤ 0.3 µM	≤ 0.3 µM	≤ 0.3 µM	≤ 0.3 µM	≤ 0.3 µM
C=C1[C@@H](O)C2C=CC[C@H](C)C(=O)[C@](C)(O)C=C[C@@H](OC(C)=O)[C@]23C(=O)N[C@H](Cc2ccccc2)[C@@H]3[C@@H]1C (stereo partly specified) [Cytochalasin D]	1 (active)	1 (active)	1 (active)	1 (active)	1 (active)	1 (active)	1 (active)	1 (active)	1 (active)	1 (active)	1 (active)	1 (active)	1 (active)	1 (active)	1 (active)	≤ 0.3 µM	≤ 0.3 µM	≤ 0.3 µM	≤ 0.3 µM	≤ 0.3 µM
CNCC(O)c1ccc(O)c(OC)c1 (stereo not drawn) [Metanephrine hydrochloride DL]	0 (inactive)	0 (inactive)	0 (inactive)	0 (inactive)	0 (inactive)	0 (inactive)	0 (inactive)	0 (inactive)	0 (inactive)	0 (inactive)	0 (inactive)	0 (inactive)	0 (inactive)	0 (inactive)	0 (inactive)	–	–	–	–	–
N[C@H]1C[C@@H]1c1ccccc1 [tranylcypromine]	0 (inactive)	0 (inactive)	0 (inactive)	0 (inactive)	0 (inactive)	0 (inactive)	0 (inactive)	0 (inactive)	0 (inactive)	0 (inactive)	0 (inactive)	0 (inactive)	0 (inactive)	0 (inactive)	0 (inactive)	–	–	–	–	–
